# Assay results reported in PubChem BioAssay AID743465 (Broad Institute, 2014).
# Some of the results follow. Inconclusive results are not listed. Calls of active or inactive are those of the source.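 The calls were made as follows: active = compounds lowering PCK1 expression whose fitted half-maximal concentration is at most twice the top tested dose; inconclusive = flat fit with moderate opposite-direction effect, or poor fit; inactive = the rest.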
# Assay: hepatocyte PCK1 gene expression decrease – cell-based, primary mouse hepatocytes, RT-qPCR, cherry-pick, PGC-1a acetylation activator project, dose response (AID 743465);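 also: values are delta delta Ct of PCK1 relative to GAPDH; higher delta delta Ct means lower PCK1 expression so positive values indicate hits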
# Conditions: PCK1 mRNA qPCR, forskolin-stimulated; series mostly up to 26 µM
row,Structure (SMILES),outcome
1,COc1ccc(-n2nnnc2CNC(=O)c2ccc3ccccc3c2)cc1,inactive
2,CC(C)CCNc1nc(N2CCCC2)c2c(c1C#N)CCN(C)C2,inactive
3,COc1ccc(Nc2nnc(C)c3ccccc23)cc1,inactive
4,CCOC(=O)c1c(NC(=O)CSc2cn(CC)c3ccccc23)sc2c1CCC2,inactive
5,Cc1cc(C(=O)NNS(=O)(=O)c2ccccc2C(F)(F)F)nn1C(C)(C)C,inactive
6,CCCCC(=O)Nc1ccc(C(=O)NCCCn2ccnc2)cc1,inactive
7,Cc1ccc(OCC(=O)NCCCNC(=O)c2cccnc2)cc1C,inactive
8,O=C(NCCC1CCCCN1S(=O)(=O)c1cccs1)C(=O)Nc1ccc(F)cc1F (centres undefined),inactive
9,CCOC(=O)c1c(-c2ccc(C)cc2C)csc1NC(=O)CSc1nnnn1C,inactive
10,Cc1ccc(S(=O)(=O)Nc2ccc3c(c2)C(=O)N([C@@H](C)CO)C[C@@H](C)[C@H](CN(C)C(=O)Nc2cccc4ccccc24)OCCCC[C@H](C)O3)cc1,inactive
11,CCC(C)(C)n1nnnc1C(c1ccccc1OC)N1CCSCC1 (centres undefined),inactive
12,Cc1cc(C)c2c(-n3cccc3)c(C(=O)NNS(=O)(=O)c3ccc(F)cc3)sc2n1,inactive
13,CCOc1ccccc1CN1CCN(C2CCC2)CC1CCO (centres undefined),inactive
14,O=C(NCc1ccccc1)C(c1ccccc1)N(C(=O)c1csnn1)c1ccc(F)cc1 (centres undefined),inactive
